± gives the standard deviation of the averaged measurements.
Assays:
Test in all cases: cell viability (% of vehicle); higher = less cytotoxic
Conditions in all cases: 10 µM; 72 h
HCI01 = test system: HCI01 (cells of a triple-negative basal-like breast cancer xenograft)
HCI03 = test system: HCI03 (cells of an ER-positive luminal breast cancer xenograft)
HCI09 = test system: HCI09 (cells of a triple-negative luminal androgen receptor type breast cancer xenograft)
HCI11 = test system: HCI11 (cells of an ER-positive luminal breast cancer xenograft)
HCI13 = test system: HCI13 (cells of an ER-positive luminal breast cancer xenograft)
HCI16 = test system: HCI16 (cells of a triple-negative basal-like breast cancer xenograft)
UCD52 = test system: UCD52 (cells of a triple-negative basal-like breast cancer xenograft)
WHIM2 = test system: WHIM2 (cells of a triple-negative basal-like breast cancer xenograft)
WHIM30 = test system: WHIM30 (cells of a triple-negative basal-like breast cancer xenograft)
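Also: PDX cells carrying CMV promoter-driven luciferase, viability read as total photon flux per second by IVIS imaging following D-luciferin, vehicle control 0.1% DMSO.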

Row | SMILES | cell viability (HCI01) | cell viability (HCI03) | cell viability (HCI09) | cell viability (HCI11) | cell viability (HCI13) | cell viability (HCI16) | cell viability (UCD52) | cell viability (WHIM2) | cell viability (WHIM30)
1 | CCN(CC)CC(=O)Nc1c(C)cccc1C [Lidocaine] | 107 ± 5.8 | 94.4 | 105 ± 5.4 | 100 | 100 ± 3.6 | 93.9 | 90.9 ± 16 | 74.4 ± 18 | 122 ± 21
2 | O=S(=O)([O-])Oc1ccc(C(c2ccc(OS(=O)(=O)[O-])cc2)c2ccccn2)cc1.[Na+].[Na+] [Sodium Picosulfate] | 103 ± 33 | 119 | 102 ± 6 | 86.7 | 116 ± 6.3 | 117 | 90.71 ± 0.14 | 91.2 ± 20 | 101 ± 5.3
3 | CCOC(=O)c1ccc(N)cc1 [Benzocaine] | 144 ± 13 | 87.2 | 115 ± 14 | 117 | 79.8 ± 1.6 | 134 | 117 ± 8.3 | 142 ± 12 | 140 ± 10
4 | CCOc1ccc2ccccc2c1C(=O)NC1C(=O)N2C1SC(C)(C)C2C(=O)[O-].O.[Na+] (stereo not given) [Nafcillin Sodium] | 107 ± 8.4 | 139 | 109 ± 6 | 110 | 117 ± 9.9 | 105 | 96.1 ± 8.5 | 101 ± 3.8 | 140 ± 11
5 | CCCCCCCN(CC)CCCC(O)c1ccc(NS(C)(=O)=O)cc1.CCCCCCCN(CC)CCCC(O)c1ccc(NS(C)(=O)=O)cc1.O=C(O)C=CC(=O)O (stereo not given) [Ibutilide Fumarate] | 93.5 ± 15 | 121 | 105 ± 18 | 103 | 130 ± 10 | 117 | 96.8 ± 2 | 122 ± 3 | 128 ± 21
6 | CC(=O)OC1CC2CCC3C(CCC4(C)C3CC([N+]3(C)CCCCC3)C4OC(C)=O)C2(C)CC1N1CCCCC1.[Br-] (stereo not given) [Vecuronium Bromide] | 84.7 ± 11 | 146 | 90.5 ± 0.71 | 105 | 110 ± 14 | 93.9 | 87.7 ± 8.1 | 80.9 ± 7.3 | 155 ± 3.4
7 | Cc1ccc(NC(=O)c2ccc(CN3CCN(C)CC3)cc2)cc1Nc1nccc(-c2cccnc2)n1 [Imatinib (STI571)] | 87.1 ± 42 | 156 | 86.31 ± 0.75 | 89.4 | 108 ± 5.6 | 98.9 | 89.2 ± 1.7 | 91.7 ± 19 | 104 ± 12
8 | N.N.[Cl][Pt+2][Cl] [Cisplatin] | 114 ± 0.99 | 124 | 64 ± 66 | 119 | 66.6 ± 27 | 117 | 99.9 ± 11 | 117 ± 18 | 133 ± 14
9 | C=CC(=O)Nc1cccc(Nc2nc(Nc3ccc(N4CCN(C(C)=O)CC4)cc3OC)ncc2C(F)(F)F)c1 | 103 ± 4.6 | 99.9 | 63.8 ± 0.93 | 94 | 88.2 ± 3.4 | 73.3 | 64.7 ± 17 | 66.7 ± 2.6 | 99.6 ± 16
10 | Cl.NC(N)=NC(=O)Cc1c(Cl)cccc1Cl [Guanfacine hydrochloride] | 117 ± 15 | 97.6 | 82.1 ± 9.4 | 86.2 | 107 ± 6.5 | 94.4 | 93.2 ± 6 | 102 ± 9.9 | 132 ± 19
11 | Cl.Clc1ccc2nsnc2c1NC1=NCCN1 [Tizanidine HCl] | 115 ± 7.6 | 125 | 95.5 ± 43 | 102 | 125 ± 25 | 100 | 84.3 ± 0.65 | 88.3 ± 14 | 117 ± 20
12 | CN(C)CCCN1c2ccccc2Sc2ccc(Cl)cc21.Cl [Chlorpromazine HCl] | 137 ± 40 | 98.9 | 68.1 ± 7.8 | 76.5 | 84.7 ± 3.1 | 122 | 51.4 ± 5.5 | 47.8 ± 7.8 | 104 ± 2.1
13 | CC(CCC(=O)O)C1CCC2C3C(O)CC4CC(O)CCC4(C)C3CC(O)C12C (stereo not given) [Cholic acid] | 96 ± 8.2 | 142 | 89.6 ± 7.1 | 87.2 | 109 ± 9.5 | 98.7 | 101.2 ± 0.7 | 96.7 ± 11 | 99.9 ± 11
14 | NCC1CCC(C(=O)O)CC1 (stereo not given) [Tranexamic Acid] | 118 ± 7.2 | 116 | 94.6 ± 25 | 111 | 74.8 ± 0.96 | 102 | 92.2 ± 5 | 124 ± 17 | 111 ± 16
15 | OCCOCCN1CCN(C2=Nc3ccccc3Sc3ccccc32)CC1 [Quetiapine] | 122 ± 13 | 109 | 94.9 ± 23 | 94.1 | 116 ± 8.1 | 94.1 | 101 ± 4 | 104 ± 5.5 | 131 ± 13
16 | Cl.c1ccc2c(c1)CCCC2C1=NCCN1 (stereo not given) [Tetrahydrozoline HCl] | 114 ± 3.1 | 116 | 97.1 ± 17 | 106 | 86.8 ± 1.9 | 108 | 89.5 ± 2 | 101 ± 21 | 115 ± 2.9
17 | Cc1cccc(N(C)C(=S)Oc2ccc3ccccc3c2)c1 [Tolnaftate] | 113 ± 28 | 140 | 72.7 ± 30 | 95.2 | 96.2 ± 8.2 | 108 | 71.2 ± 2.5 | 91.6 ± 8.1 | 131 ± 9.2
18 | COc1c2occc2cc2ccc(=O)oc12 [8-Methoxypsoralen] | 116 ± 17 | 147 | 99.5 ± 6.5 | 104 | 121 ± 13 | 122 | 106.6 ± 0.24 | 101 ± 17 | 97.9 ± 1.8
19 | CC1CNCCCN1S(=O)(=O)c1cccc2cncc(F)c12.Cl.O.O (stereo not given) | 100 ± 12 | 140 | 96.3 ± 9 | 70.9 | 82.6 ± 8.8 | 58.7 | 84.8 ± 4.2 | 92.75 ± 0.41 | 82 ± 2
20 | COC(=O)C1=C(C)NC(C)=C(C(=O)OC(C)C)C1c1cccc2nonc12 (stereo not given) [Isradipine (Dynacirc)] | 111 ± 18 | 118 | 48.7 ± 41 | 91.9 | 109 ± 6.2 | 117 | 76.2 ± 9.4 | 92.5 ± 11 | 88.7 ± 3.6

From the supplement of paper PMC6992640
